PubChem BioAssay AID1159580 (chemical genetic matrix, 2015)
Where “and” joins values, the source holds several entries; their conditions need not be identical. Equal entries are not always repeated. Screen size: about 5,500 compounds; about 2,000 (36%) were called active. About 18% were inconclusive and are not listed. No stated cut-off is given here; in the data, active means normalized growth mostly below about 0.91 (no sharp cut-off); inconclusive means no clear call, values can overlap the other calls; inactive means mostly above about 0.92. The list shows a part of the results.

Assay: chemical genetic growth profiling, strain panel (AID 1159580);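 further: tested at 20 µM; growth read once vehicle control cultures reached saturation at 30 °C; 1 = growth at the plate median or of vehicle wells; lower values mean less growth of the strain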
Conditions: growth OD

Measured: normalized growth

O=C(CCc1ccc(O)cc1)c1c(O)cc(O)cc1O
inactive: S. cerevisiae deletion strains, locus YJR075W, strain HOC1, active compounds read low 1.01 | S. cerevisiae deletion strains, locus YKL009W, strain mrt4, active compounds read low 1.03 | S. cerevisiae deletion strains, locus YKL068W, active compounds read low 1 | S. cerevisiae deletion strains, locus YKL085W, strain MDH1 (second series), active compounds read low 1.02 | S. cerevisiae deletion strains, locus YKL085W, strain MDH1, active compounds read low 1.02 | S. cerevisiae deletion strains, locus YKL160W, strain elf1, active compounds read low 0.978 | S. cerevisiae deletion strains, locus YKL190W, strain CNB1, active compounds read low 1.01 | S. cerevisiae deletion strains, locus YKR001C, strain vps1, active compounds read low 1.02 | S. cerevisiae deletion strains, locus YKR026C, strain gcn3, active compounds read low 1.01 | S. cerevisiae deletion strains, locus YKR091W, strain srl3, active compounds read low 1.01 | S. cerevisiae deletion strains, locus YLL001W, strain dnm1, active compounds read low 0.985 | S. cerevisiae deletion strains, locus YLL026W, active compounds read low 1.01 | S. cerevisiae deletion strains, locus YLL041C, strain sdh2, active compounds read low 1.02 | S. cerevisiae deletion strains, locus YLR027C, strain aat2, active compounds read low 1.01 | S. cerevisiae deletion strains, locus YLR039C, strain RIC1, active compounds read low 1.04 | S. cerevisiae deletion strains, locus YLR058C, strain SHM2, active compounds read low 1.01 | S. cerevisiae deletion strains, locus YLR102C, strain apc9, active compounds read low 1 | S. cerevisiae deletion strains, locus YLR113W, strain HOG1, active compounds read low 0.966 | S. cerevisiae deletion strains, locus YLR221C, strain rsa3, active compounds read low 1 | S. cerevisiae deletion strains, locus YLR258W, strain gsy2, active compounds read low 1.03 | S. cerevisiae deletion strains, locus YLR262C, strain YPT6 (second series), active compounds read low 1.02 | S. cerevisiae deletion strains, locus YLR262C, strain YPT6, active compounds read low 1.02 | S. cerevisiae deletion strains, locus YLR268W, strain sec22, active compounds read low 0.997 | S. cerevisiae deletion strains, locus YLR320W, strain mms22, active compounds read low 1.02 | S. cerevisiae deletion strains, locus YLR330W, strain CHS5, active compounds read low 1.01 | S. cerevisiae deletion strains, locus YLR342W, strain FKS1 (second series), active compounds read low 1.02 | S. cerevisiae deletion strains, locus YLR342W, strain FKS1, active compounds read low 1.01 | S. cerevisiae deletion strains, locus YLR357W, strain rsc2, active compounds read low 0.955 | S. cerevisiae deletion strains, locus YLR370C, strain arc18, active compounds read low 1.01 | S. cerevisiae deletion strains, locus YLR371W, strain rom2, active compounds read low 1 | S. cerevisiae deletion strains, locus YLR384C, strain iki3, active compounds read low 1.02 | S. cerevisiae deletion strains, locus YLR418C, strain cdc73, active compounds read low 0.991 | S. cerevisiae deletion strains, locus YML016C, strain PPZ1, active compounds read low 1.01 | S. cerevisiae deletion strains, locus YML032C, strain rad52, active compounds read low 1.07 | S. cerevisiae deletion strains, locus YML120C, strain ndi1, active compounds read low 1.01 | S. cerevisiae deletion strains, locus YML124C, strain tub3, active compounds read low 1.01 | S. cerevisiae deletion strains, locus YMR058W, strain fet3, active compounds read low 0.968 | S. cerevisiae deletion strains, locus YMR078C, strain ctf18, active compounds read low 1.02 | S. cerevisiae deletion strains, locus YMR125W, strain sto1, active compounds read low 1 | S. cerevisiae deletion strains, locus YMR129W, active compounds read low 1.02 | S. cerevisiae deletion strains, locus YMR205C, strain PFK2, active compounds read low 1.01 | S. cerevisiae deletion strains, locus YMR223W, strain ubp8, active compounds read low 1.04 | S. cerevisiae deletion strains, locus YMR231W, strain pep5, active compounds read low 0.988 | S. cerevisiae deletion strains, locus YMR263W, strain SAP30, active compounds read low 0.991 | S. cerevisiae deletion strains, locus YMR307W, strain GAS1, active compounds read low 0.986 and 1.01 | S. cerevisiae deletion strains, locus YNL067W, strain RPL9B, active compounds read low 0.994 | S. cerevisiae deletion strains, locus YNL071W, strain lat1, active compounds read low 1.03 | S. cerevisiae deletion strains, locus YNL128W, strain TEP1, active compounds read low 0.995 | S. cerevisiae deletion strains, locus YNL153C, strain GIM3, active compounds read low 0.991 and 0.975 | S. cerevisiae deletion strains, locus YNL175C, strain NOP13, active compounds read low 1 | S. cerevisiae deletion strains, locus YNL183C, strain NPR1, active compounds read low 0.947 | S. cerevisiae deletion strains, locus YNL197C, strain WHI3, active compounds read low 1 | S. cerevisiae deletion strains, locus YNL209W, strain ssb2, active compounds read low 1 | S. cerevisiae deletion strains, locus YNL224C, strain SQS1, active compounds read low 0.997 | S. cerevisiae deletion strains, locus YNL233W, strain BNI4, active compounds read low 0.985 | S. cerevisiae deletion strains, locus YNL248C, strain rpa49, active compounds read low 1.03 | S. cerevisiae deletion strains, locus YNL250W, strain rad50, active compounds read low 1.03 | S. cerevisiae deletion strains, locus YNL271C, strain bni1, active compounds read low 1.01 | S. cerevisiae deletion strains, locus YNL298W, strain CLA4, active compounds read low 1.03 | S. cerevisiae deletion strains, locus YNL307C, strain MCK1, active compounds read low 1.03 | S. cerevisiae deletion strains, locus YNL322C, strain KRE1 (second series), active compounds read low 0.978 | S. cerevisiae deletion strains, locus YNL322C, strain KRE1, active compounds read low 1 and 0.999 | S. cerevisiae deletion strains, locus YNR049C, strain mso1, active compounds read low 1.01 | S. cerevisiae deletion strains, locus YNR052C, strain pop2, active compounds read low 1.02 | S. cerevisiae deletion strains, locus YOL006C, strain TOP1, active compounds read low 1.02 | S. cerevisiae deletion strains, locus YOL012C, strain htz1 0.845 | S. cerevisiae deletion strains, locus YOL147C, strain pex11, active compounds read low 1.01 | S. cerevisiae deletion strains, locus YOR001W, strain rrp6, active compounds read low 1.03 | S. cerevisiae deletion strains, locus YOR061W, strain CKA2, active compounds read low 0.998 | S. cerevisiae deletion strains, locus YOR069W, strain VPS5, active compounds read low 0.995 | S. cerevisiae deletion strains, locus YOR070C, strain gyp1, active compounds read low 1.02 | S. cerevisiae deletion strains, locus YOR080W, strain dia2, active compounds read low 1.01 | S. cerevisiae deletion strains, locus YOR083W, strain WHI5 (second series), active compounds read low 1.01 | S. cerevisiae deletion strains, locus YOR083W, strain WHI5, active compounds read low 0.982 | S. cerevisiae deletion strains, locus YOR106W, strain vam3, active compounds read low 1.02 | S. cerevisiae deletion strains, locus YOR136W, strain idh2, active compounds read low 1.02 | S. cerevisiae deletion strains, locus YOR144C, strain elg1, active compounds read low 1 | S. cerevisiae deletion strains, locus YOR184W, strain ser1, active compounds read low 1.07 | S. cerevisiae deletion strains, locus YOR231W, strain MKK1, active compounds read low 0.983 | S. cerevisiae deletion strains, locus YOR265W, strain rbl2, active compounds read low 1 | S. cerevisiae deletion strains, locus YOR270C, strain vph1, active compounds read low 1.06 | S. cerevisiae deletion strains, locus YOR290C, strain snf2, active compounds read low 0.982 | S. cerevisiae deletion strains, locus YOR316C, strain cot1, active compounds read low 0.996 | S. cerevisiae deletion strains, locus YPL051W, strain arl3, active compounds read low 0.983 | S. cerevisiae deletion strains, locus YPL055C, strain LGE1, active compounds read low 0.992 and 1.01 | S. cerevisiae deletion strains, locus YPL078C, strain atp4, active compounds read low 1 | S. cerevisiae deletion strains, locus YPL106C, strain sse1, active compounds read low 0.976 | S. cerevisiae deletion strains, locus YPL240C, strain hsp82, active compounds read low 1.01 | S. cerevisiae deletion strains, locus YPL241C, strain CIN2, active compounds read low 1 | S. cerevisiae deletion strains, locus YPL256C, strain CLN2, active compounds read low 0.961 | S. cerevisiae deletion strains, locus YPR119W, strain clb2, active compounds read low 1.01 | S. cerevisiae deletion strains, locus YPR141C, strain kar3, active compounds read low 1.02 | S. cerevisiae deletion strains, locus YPR163C, strain tif3, active compounds read low 1.02 | S. cerevisiae deletion strains, locus YPR167C, strain met16, active compounds read low 1.01 | S. cerevisiae deletion strains, strain wtn01, active compounds read low 0.978 | S. cerevisiae strains, strain wild type, active compounds read low 0.998
